# Measurements: the supplement of paper PMC8728848
# The sample as a whole holds a higher share of the strongest signals than the screen did.
# What was measured:
# Experiment in all cases: glycan array binding signal (z-score within array); higher = stronger binding
# Neu5Ac(a2-3)GalNAc = conditions: glycan notation: IUPAC condensed, linker removed
# Outline: (§1)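 From the Consortium for Functional Glycomics database, 3228 arrays were curated, keeping only those whose protein sequence was available. Binding is given as a within-array Z-score averaged across arrays sharing a protein sequence and across linkers. Negative Z-scores can be read as non-binding.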
# [1] = tested on: Neu5Ac(a2-3)[Neu5Ac(a2-6)]GalNAc; conditions: glycan notation: IUPAC condensed, linker removed
# Outline: as §1
# [2] = tested on: Neu5Ac(a2-3)[GalNAc(b1-4)]Gal(b1-4)Glc; conditions: glycan notation: IUPAC condensed, linker removed
# Outline: as §1
# [3] = tested on: Neu5Ac(a2-3)[GalNAc(b1-4)]Gal(b1-4)GlcNAc(b1-3)GalNAc; conditions: glycan notation: IUPAC condensed, linker removed
# Outline: as §1
# [4] = tested on: Neu5Ac(a2-6)Gal(b1-4)GlcNAc(b1-2)Man(a1-3)[Gal(b1-4)GlcNAc(b1-2)Man(a1-6)]Man(b1-4)GlcNAc(b1-4)GlcNAc; conditions: glycan notation: IUPAC condensed, linker removed
# Outline: as §1
# [5] = tested on: Neu5Ac(a2-3)GalNAc(b1-4)GlcNAc; conditions: glycan notation: IUPAC condensed, linker removed
# Outline: as §1
# [6] = tested on: Neu5Ac(a2-3)[GalNAc(b1-4)]Gal(b1-4)GlcNAc; conditions: glycan notation: IUPAC condensed, linker removed
# Outline: as §1
# [7] = tested on: Neu5Ac(a2-3)Gal6S(b1-4)[Fuc(a1-3)]GlcNAc; conditions: glycan notation: IUPAC condensed, linker removed
# Outline: as §1
# [8] = tested on: Neu5Ac(a2-6)Gal(b1-3)GlcNAc(b1-3)[Gal(b1-4)GlcNAc(b1-6)]Gal(b1-4)Glc; conditions: glycan notation: IUPAC condensed, linker removed; mutation: R125K
# Outline: as §1
# Neu5Ac(a2-3)Gal = conditions: glycan notation: IUPAC condensed, linker removed
# Outline: as §1
# Sequence of C3b (Homo sapiens), P01024 (P01024 23-667): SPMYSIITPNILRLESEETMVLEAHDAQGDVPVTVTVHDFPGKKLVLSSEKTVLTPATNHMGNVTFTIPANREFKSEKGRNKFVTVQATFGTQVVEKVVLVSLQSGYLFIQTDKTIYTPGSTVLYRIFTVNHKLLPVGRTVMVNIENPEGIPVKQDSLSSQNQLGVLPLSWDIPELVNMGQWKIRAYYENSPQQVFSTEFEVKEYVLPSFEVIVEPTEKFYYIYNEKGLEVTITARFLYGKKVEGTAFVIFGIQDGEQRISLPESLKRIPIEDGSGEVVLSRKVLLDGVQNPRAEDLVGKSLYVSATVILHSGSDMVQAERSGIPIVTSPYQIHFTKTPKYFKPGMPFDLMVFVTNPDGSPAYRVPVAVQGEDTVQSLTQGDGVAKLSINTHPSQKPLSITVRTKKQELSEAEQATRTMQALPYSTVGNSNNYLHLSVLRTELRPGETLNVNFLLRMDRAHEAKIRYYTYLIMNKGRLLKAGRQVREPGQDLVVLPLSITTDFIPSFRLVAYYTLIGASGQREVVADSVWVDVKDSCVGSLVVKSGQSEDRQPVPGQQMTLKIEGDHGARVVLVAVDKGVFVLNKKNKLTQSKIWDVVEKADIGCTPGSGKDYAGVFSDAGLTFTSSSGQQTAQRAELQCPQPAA
# Sequence of 6RG (Lolium perenne) (chain, as listed by the source): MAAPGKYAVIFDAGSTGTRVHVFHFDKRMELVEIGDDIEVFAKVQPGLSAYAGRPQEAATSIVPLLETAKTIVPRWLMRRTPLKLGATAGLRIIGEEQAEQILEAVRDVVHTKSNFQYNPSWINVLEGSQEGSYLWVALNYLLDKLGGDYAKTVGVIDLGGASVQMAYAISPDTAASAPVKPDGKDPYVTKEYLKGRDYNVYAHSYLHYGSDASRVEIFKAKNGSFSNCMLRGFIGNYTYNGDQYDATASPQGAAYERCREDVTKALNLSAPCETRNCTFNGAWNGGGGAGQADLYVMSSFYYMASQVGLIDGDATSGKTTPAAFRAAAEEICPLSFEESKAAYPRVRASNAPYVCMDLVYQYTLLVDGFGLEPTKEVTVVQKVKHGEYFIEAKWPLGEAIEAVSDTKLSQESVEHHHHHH
# Sequence of wLAT-1A (Homo sapiens), Q01650 (Q01650 whole entry): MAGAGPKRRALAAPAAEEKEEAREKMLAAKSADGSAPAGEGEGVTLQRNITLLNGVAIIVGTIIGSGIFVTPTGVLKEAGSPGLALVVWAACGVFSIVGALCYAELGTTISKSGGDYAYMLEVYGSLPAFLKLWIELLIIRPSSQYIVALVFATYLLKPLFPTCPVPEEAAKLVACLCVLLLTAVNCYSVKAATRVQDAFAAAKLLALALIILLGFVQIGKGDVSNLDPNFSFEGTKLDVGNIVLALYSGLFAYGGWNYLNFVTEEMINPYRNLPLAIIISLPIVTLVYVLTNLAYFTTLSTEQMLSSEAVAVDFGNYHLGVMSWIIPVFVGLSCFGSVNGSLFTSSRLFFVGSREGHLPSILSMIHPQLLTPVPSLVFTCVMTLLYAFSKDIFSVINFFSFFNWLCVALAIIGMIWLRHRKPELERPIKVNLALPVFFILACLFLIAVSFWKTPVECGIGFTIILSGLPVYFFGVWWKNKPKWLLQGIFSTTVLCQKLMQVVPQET
# Sequence of CHI3L1 (Homo sapiens), P36222 (P36222 whole entry): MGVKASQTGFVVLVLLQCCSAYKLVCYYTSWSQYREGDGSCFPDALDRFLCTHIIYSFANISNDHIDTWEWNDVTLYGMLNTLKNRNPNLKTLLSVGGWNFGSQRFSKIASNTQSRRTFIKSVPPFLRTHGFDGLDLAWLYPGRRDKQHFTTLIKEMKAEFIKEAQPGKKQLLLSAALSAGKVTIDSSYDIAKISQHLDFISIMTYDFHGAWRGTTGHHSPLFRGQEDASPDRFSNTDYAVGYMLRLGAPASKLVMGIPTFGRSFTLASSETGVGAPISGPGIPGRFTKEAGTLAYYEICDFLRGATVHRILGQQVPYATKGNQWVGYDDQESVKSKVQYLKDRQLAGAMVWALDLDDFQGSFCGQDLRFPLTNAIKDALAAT
# Sequence of PILRb (Mus musculus), Q2YSF2 (Q2YSF2 entry or part of it): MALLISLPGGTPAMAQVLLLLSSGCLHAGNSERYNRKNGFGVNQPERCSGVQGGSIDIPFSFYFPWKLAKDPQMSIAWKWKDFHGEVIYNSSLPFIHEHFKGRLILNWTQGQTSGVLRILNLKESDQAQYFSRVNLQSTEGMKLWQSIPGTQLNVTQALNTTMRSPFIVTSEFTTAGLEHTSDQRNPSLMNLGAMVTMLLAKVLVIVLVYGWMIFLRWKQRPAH
# Sequence of Regenerating Gene IV (Homo sapiens), Q9BYZ8 (Q9BYZ8 whole entry, looked up): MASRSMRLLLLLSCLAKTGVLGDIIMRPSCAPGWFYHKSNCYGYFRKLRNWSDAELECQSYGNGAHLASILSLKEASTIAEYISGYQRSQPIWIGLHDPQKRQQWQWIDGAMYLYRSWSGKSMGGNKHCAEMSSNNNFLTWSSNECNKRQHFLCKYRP
# Sequence of 6RG (Lolium perenne), B9U140 (B9U140 entry or part of it): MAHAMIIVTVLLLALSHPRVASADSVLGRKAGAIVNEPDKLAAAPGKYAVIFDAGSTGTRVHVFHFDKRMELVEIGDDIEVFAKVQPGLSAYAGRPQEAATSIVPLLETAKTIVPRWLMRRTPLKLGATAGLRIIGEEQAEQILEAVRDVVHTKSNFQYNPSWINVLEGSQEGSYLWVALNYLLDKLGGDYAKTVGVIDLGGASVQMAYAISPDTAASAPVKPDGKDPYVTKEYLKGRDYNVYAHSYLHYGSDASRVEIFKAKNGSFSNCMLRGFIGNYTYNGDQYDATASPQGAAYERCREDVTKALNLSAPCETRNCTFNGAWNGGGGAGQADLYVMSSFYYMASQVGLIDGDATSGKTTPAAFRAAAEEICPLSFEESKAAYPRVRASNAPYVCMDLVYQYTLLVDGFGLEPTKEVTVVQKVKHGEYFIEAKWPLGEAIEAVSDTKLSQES
# Sequence of Neurocan (Homo sapiens), O14594 (O14594 other isoform, or with tags, fused parts or gaps): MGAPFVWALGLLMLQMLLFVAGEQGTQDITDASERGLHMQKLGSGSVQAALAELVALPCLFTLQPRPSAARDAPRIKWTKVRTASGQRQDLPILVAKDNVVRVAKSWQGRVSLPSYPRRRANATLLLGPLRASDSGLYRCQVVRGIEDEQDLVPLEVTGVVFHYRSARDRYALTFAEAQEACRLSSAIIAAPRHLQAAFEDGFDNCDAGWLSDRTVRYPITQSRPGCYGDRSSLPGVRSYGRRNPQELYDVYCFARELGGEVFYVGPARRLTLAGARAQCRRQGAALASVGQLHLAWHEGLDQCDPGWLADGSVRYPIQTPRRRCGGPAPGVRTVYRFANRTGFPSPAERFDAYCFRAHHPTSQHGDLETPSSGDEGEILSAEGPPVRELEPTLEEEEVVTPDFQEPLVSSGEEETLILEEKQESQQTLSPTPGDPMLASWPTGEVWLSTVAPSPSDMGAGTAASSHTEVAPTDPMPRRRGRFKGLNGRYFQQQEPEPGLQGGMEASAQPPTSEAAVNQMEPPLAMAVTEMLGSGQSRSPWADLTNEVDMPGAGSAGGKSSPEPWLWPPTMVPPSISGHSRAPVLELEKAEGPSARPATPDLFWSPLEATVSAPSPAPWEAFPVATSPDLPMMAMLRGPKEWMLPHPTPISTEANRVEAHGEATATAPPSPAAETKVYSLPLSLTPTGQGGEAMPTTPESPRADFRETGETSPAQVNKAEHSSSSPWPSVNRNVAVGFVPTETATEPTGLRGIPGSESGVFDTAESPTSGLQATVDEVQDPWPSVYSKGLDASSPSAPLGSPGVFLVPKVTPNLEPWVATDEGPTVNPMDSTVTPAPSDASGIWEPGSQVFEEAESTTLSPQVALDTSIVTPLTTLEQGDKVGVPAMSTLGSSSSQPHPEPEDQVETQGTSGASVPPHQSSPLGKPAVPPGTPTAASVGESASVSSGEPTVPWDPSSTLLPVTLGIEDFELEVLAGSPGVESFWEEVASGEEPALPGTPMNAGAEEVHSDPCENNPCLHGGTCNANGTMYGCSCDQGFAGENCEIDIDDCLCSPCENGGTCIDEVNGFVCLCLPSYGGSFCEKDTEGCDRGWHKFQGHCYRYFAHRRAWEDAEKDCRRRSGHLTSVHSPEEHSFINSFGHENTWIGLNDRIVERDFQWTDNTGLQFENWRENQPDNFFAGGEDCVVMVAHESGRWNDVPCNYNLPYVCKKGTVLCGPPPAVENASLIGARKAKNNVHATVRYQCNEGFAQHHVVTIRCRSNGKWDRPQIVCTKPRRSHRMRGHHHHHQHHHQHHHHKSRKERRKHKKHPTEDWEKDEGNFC
substance,measurement,setting,value
MpAFP RI GFP (Marinomonas primoryensis),glycan array binding signal (z-score),Neu5Ac(a2-3)GalNAc,2.97
"6RG (Lolium perenne), B9U140",glycan array binding signal (z-score),[1],-0.334
"Regenerating Gene IV (Homo sapiens), Q9BYZ8",glycan array binding signal (z-score),[2],0.356
"Neurocan (Homo sapiens), O14594",glycan array binding signal (z-score),[3],-0.87
"wLAT-1A (Homo sapiens), Q01650",glycan array binding signal (z-score),[1],0.503
same,glycan array binding signal (z-score),[4],-0.898
"C3b (Homo sapiens), P01024",glycan array binding signal (z-score),[5],1.01
same,glycan array binding signal (z-score),[6],-0.304
same,glycan array binding signal (z-score),[4],-0.286
"Siglec-8 (Homo sapiens), Q9NYZ4",glycan array binding signal (z-score),[7],15
same,glycan array binding signal (z-score),[5],-0.069
same,glycan array binding signal (z-score),[8],-0.472
6RG (Lolium perenne),glycan array binding signal (z-score),Neu5Ac(a2-3)Gal,-0.339
same,glycan array binding signal (z-score),[1],-0.349
"CHI3L1 (Homo sapiens), P36222",glycan array binding signal (z-score),[7],-0.117
same,glycan array binding signal (z-score),Neu5Ac(a2-3)GalNAc,-0.131
"PILRb (Mus musculus), Q2YSF2",glycan array binding signal (z-score),[6],-0.329
